Of roughly 21,000 targets only a part is listed; those with the largest changes were picked by preference.
Compound: CC1Cc2ccccc2N1C(=O)C1CCCN(C1)C(=O)CCl (mixture of isomers) [TRIM25 ligand 11 (diastereomer mixture)]
Assay: probe-labelled cysteine peptide fold change vs DMSO (competition) (log2 fold change); higher = less target engagement (more negative = stronger competition)
Conditions: THP-1, incubation time: 4 h
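Further: competitive chemoproteomic profiling in live THP-1 cells with an iodoacetamide desthiobiotin (IA-DTB) probe, comparing probe-labelled peptide intensities in compound-treated cells against DMSO-treated controls.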

Chain of UniProt Q96QT4 (Q96QT4 whole entry, looked up): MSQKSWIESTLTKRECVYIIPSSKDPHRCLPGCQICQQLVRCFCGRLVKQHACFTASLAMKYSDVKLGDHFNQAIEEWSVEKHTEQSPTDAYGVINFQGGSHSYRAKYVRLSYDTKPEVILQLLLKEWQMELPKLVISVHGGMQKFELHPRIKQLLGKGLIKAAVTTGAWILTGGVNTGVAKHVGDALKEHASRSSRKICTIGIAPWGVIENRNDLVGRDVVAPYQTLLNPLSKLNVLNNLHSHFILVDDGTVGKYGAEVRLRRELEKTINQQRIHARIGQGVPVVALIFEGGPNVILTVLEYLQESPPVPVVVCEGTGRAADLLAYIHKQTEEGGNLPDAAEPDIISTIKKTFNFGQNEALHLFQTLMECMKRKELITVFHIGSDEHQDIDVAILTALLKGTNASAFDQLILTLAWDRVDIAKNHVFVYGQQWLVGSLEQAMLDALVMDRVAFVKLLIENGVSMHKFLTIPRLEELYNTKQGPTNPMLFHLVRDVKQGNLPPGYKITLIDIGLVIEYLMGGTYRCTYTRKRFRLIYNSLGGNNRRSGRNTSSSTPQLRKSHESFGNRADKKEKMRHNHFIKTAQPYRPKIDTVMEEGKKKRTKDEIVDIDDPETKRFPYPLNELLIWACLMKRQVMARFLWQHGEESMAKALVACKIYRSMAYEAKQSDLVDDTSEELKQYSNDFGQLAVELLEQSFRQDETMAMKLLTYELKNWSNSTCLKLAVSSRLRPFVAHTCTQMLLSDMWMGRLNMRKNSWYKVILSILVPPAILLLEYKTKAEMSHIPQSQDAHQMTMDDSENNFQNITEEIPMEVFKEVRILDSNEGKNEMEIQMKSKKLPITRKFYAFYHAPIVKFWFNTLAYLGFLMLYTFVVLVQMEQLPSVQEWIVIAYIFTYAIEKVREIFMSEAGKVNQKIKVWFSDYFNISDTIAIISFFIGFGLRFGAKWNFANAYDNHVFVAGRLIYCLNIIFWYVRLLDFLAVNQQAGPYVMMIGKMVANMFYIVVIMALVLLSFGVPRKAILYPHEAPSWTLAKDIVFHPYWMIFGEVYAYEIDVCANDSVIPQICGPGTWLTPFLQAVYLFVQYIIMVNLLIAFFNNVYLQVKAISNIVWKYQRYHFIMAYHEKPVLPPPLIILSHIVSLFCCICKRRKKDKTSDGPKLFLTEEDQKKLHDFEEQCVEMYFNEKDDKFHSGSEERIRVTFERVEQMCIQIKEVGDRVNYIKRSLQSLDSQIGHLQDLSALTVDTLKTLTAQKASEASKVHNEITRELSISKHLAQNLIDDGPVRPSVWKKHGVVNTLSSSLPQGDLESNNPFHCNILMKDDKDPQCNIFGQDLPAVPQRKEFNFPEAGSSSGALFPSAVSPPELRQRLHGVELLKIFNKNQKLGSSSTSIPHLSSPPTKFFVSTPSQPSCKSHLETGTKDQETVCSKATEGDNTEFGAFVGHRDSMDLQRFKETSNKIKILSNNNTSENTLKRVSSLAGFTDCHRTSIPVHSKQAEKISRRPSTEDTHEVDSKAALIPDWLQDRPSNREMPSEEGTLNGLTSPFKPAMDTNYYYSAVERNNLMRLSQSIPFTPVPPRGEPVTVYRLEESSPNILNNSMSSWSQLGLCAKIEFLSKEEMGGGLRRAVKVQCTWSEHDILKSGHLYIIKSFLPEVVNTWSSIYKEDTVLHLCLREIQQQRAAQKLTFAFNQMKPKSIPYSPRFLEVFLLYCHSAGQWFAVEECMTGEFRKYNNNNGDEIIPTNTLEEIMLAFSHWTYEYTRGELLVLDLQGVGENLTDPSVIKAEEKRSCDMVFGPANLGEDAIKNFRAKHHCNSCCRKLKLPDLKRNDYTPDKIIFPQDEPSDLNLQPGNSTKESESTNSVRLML
Chain of UniProt Q99757 (Q99757 whole entry, looked up): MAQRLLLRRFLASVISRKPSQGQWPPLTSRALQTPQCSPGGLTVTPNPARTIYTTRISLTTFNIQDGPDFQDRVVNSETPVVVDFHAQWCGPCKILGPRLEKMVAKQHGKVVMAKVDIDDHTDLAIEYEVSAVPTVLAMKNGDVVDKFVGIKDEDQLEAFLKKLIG
Chain of UniProt Q9H270 (Q9H270 whole entry, looked up): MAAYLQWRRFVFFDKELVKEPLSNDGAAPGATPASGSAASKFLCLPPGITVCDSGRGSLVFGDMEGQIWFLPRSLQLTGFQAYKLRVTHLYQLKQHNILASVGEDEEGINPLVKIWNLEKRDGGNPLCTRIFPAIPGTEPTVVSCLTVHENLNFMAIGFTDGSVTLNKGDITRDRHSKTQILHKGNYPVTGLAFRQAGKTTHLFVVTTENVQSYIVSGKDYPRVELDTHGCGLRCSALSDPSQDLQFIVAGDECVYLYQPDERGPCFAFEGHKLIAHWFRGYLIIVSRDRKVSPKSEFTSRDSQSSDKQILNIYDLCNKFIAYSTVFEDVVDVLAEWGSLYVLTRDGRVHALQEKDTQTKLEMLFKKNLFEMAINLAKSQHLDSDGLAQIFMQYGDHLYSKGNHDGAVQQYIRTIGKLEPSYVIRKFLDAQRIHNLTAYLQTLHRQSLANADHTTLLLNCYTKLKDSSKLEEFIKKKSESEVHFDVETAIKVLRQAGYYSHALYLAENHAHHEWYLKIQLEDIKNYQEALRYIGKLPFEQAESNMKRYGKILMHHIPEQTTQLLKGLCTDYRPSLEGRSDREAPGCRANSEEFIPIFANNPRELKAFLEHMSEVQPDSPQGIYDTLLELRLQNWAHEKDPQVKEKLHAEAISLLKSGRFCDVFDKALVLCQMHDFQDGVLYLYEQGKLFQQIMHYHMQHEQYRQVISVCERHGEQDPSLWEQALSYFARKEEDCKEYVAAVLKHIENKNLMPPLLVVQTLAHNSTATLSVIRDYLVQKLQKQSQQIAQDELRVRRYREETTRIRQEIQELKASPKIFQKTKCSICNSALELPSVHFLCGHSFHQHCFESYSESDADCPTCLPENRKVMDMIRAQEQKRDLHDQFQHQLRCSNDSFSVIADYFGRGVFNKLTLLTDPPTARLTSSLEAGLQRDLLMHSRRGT
Chain of UniProt Q96N46 (Q96N46 whole entry, looked up): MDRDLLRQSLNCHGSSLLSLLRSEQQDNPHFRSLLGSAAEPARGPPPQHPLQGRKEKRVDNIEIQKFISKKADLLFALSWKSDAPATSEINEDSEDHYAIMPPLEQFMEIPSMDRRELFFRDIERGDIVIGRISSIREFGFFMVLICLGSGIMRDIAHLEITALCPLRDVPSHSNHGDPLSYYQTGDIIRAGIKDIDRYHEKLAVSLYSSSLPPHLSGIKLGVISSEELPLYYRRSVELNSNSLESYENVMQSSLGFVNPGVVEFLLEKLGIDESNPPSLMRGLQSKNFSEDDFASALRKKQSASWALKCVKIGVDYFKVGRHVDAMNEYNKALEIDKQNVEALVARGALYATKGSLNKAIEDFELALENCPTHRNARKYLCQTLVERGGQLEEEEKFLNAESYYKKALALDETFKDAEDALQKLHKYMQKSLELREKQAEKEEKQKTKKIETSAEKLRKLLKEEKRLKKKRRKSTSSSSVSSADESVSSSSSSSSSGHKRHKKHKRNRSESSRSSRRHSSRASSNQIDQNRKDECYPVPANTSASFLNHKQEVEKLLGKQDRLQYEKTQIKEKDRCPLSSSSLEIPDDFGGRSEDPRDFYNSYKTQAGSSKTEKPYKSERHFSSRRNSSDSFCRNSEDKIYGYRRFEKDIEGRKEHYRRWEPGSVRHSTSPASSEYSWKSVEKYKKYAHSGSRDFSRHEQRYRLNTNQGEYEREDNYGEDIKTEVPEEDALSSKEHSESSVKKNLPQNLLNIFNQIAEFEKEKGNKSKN
Chain of UniProt Q9P253 (Q9P253 whole entry, looked up): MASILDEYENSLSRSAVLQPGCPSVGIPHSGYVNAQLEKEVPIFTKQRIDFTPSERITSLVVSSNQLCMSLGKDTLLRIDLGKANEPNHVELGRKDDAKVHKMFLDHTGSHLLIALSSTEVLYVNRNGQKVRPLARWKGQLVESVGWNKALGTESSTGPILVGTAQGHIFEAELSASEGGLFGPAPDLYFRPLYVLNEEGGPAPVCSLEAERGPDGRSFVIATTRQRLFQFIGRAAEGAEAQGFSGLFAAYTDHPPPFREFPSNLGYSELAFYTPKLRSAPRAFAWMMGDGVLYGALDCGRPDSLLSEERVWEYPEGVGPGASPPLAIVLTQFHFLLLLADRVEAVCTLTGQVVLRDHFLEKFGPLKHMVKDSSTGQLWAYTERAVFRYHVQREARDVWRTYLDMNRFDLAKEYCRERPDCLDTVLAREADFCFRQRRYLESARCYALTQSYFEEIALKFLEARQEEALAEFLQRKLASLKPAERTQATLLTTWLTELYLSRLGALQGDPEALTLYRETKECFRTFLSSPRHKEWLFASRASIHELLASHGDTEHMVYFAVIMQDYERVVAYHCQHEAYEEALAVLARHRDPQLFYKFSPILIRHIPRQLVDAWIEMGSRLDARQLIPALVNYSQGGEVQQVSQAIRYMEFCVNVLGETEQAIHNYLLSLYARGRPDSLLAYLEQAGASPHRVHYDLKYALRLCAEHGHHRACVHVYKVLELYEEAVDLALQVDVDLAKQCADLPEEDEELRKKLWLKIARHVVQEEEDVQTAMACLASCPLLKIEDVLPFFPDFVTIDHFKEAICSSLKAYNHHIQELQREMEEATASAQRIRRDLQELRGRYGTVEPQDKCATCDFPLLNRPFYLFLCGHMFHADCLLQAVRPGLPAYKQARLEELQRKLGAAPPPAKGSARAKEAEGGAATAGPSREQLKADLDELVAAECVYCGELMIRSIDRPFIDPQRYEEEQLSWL

Row | Target | probe-labelled cysteine peptide fold change (10 µM) | probe-labelled cysteine peptide fold change (50 µM)
1 | TRPM7_Q96QT4_1426_DQETVCSK (UniProt Q96QT4) | -0.118 | -0.219
2 | TTC14_Q96N46_165_DIAHLEITALCPLR (UniProt Q96N46) | 0.0661 | 0.0914
3 | VPS18_Q9P253_947_ADLDELVAAECVYCGELMIR (UniProt Q9P253) | 0.712 | 0.481
4 | WT1_P19544_385_HTGVKPFQCK (UniProt P19544) | -0.144 | -0.103
5 | UBR5_O95071_1382+1386_LDCFTHCLIVK (UniProt O95071) | 0.374 | 0.564
6 | TTC37_Q6PGP7_600_DFNCWESLGEAYLSR (UniProt Q6PGP7) | 0.0103 | -0.0643
7 | UNC45A_Q9H3U1_503_ALVGLCK (UniProt Q9H3U1) | 0.0324 | 0.188
8 | TXN2_Q99757_90+93_VVNSETPVVVDFHAQWCGPCK (UniProt Q99757) | -0.411 | -1.31
9 | TXNRD2_Q9NNW7_523_SGLDPTVTGCUG (UniProt Q9NNW7) | -0.465 | -2
10 | UBR4_Q5T4S7_1662_LCTFTITQK (UniProt Q5T4S7) | -0.119 | -0.0801
11 | TXNRD1_Q16881_339_EYCISSDDLFSLPYCPGK (UniProt Q16881) | 0.364 | 0.552
12 | VPS11_Q9H270_586_EAPGCR (UniProt Q9H270) | 0.694 | 1.1
13 | TXNRD1_Q16881_625_QLDSTIGIHPVCAEVFTTLSVTK (UniProt Q16881) | 0.301 | 0.194
14 | TTYH3_Q9C0H2_486_CENTPLIGR (UniProt Q9C0H2) | -0.0936 | -0.00547
15 | USP4_Q13107_7_AEGGGCR (UniProt Q13107) | 0.644 | 0.609
